Screening data (PubChem)
NS1 function inh – inhibitors of influenza NS1 protein function; 270,000 tested, 0.4% active; Potency, µM (doses to about 46.1 µM), for inactives: at the highest dose activity, positive = more growth; calls by dose curve; further: actives are rising curves; nearly all actives have a fitted effect of over 50% in size
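S. cerevisiae expressing influenza A NS1, grown in glucose, washed, then diluted 1:100 into pH 6.0 -URA galactose medium with 23 nl compound. Growth recovery read as OD600; NS1-free strain serves as control.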
HCV inhibitor – blocks hepatitis C virus. 340,000 tested, 3.4% active. Potency, µM (titrated, usually from 41.8 µM), inactives show top-dose activity change, negative = inhibition, actives largely listed as inhibitors. Huh7.5.1 HCVcc-Cre infection, luciferase reporter, 44 h; further: on the % scale 0 is the no-effect control and ±100 the full control effect
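1,000 cells/well; 4 h culture; + compound; + HCVcc-Cre (~0.5 moi); 44 h; luciferase substrate, RT 15 min; read 15 sec.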
SARS PLpro yeast – blocks SARS-CoV papain-like protease in a yeast assay; 330,000 tested, 0.19% active; Potency, µM (series often up to 32.9 µM), inactives show at the highest dose activity, positive = growth rescue, usual class: activators; S. cerevisiae expressing SARS-CoV PLpro, growth rescue; calls by dose curve; further: 0% is about no effect; nearly all actives have a fitted effect of over 55% in size
Pf growth 48h – P. falciparum growth inhibition at 48 hours (one generation); P. falciparum luciferase growth in erythrocytes, 48 h; Potency, µM (series often up to 28.7 µM), for inactives: at the top dose activity change, negative = inhibition, usual class: inhibitors; 310,000 tested, 5.9% active; AID 504832; further: on the % scale 0 is the no-effect control and ±100 the full control effect
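Firefly luciferase activity from engineered P. falciparum reports growth; inhibitors lower the luminescent signal. Cultures contained 2% hematocrit erythrocytes at 0.1% final parasitemia.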
Pf growth 96h – P. falciparum growth inhibition at 96 hours | P. falciparum luciferase reporter growth, 96 h | Potency, µM (series often up to 28.7 µM), without a hit: at the highest dose activity change, negative = inhibition, most hits filed as inhibitors | 320,000 tested, 6.9% active | AID 504834; further: on the % scale 0 is the no-effect control and ±100 the full control effect
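Cell-based qHTS: luciferase-tagged P. falciparum in erythrocytes (2% hematocrit, 0.05% parasitemia final) incubated with compounds for 96 hours, 37 C, 5% CO2; luciferase detection reagent then added and luminescence measured.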
AMA1 RON2 block – inhibitors of Plasmodium falciparum AMA1-RON2 interaction | AlphaScreen AMA1-biotinylated RON2 peptide binding | Potency, µM (doses to about 58.2 µM), for the others: at the highest dose activity change, negative = inhibition, usual class: inhibitors | 360,000 tested, 0.2% active | AID 720542;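 further: 0% = vehicle wells and -100% = peptide control; nearly all actives have a fitted effect of over 45% in size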
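AMA1 (3D7) with his tag at 25 nM final met compounds first, then biotinylated RON2 peptide at 25 nM; detection used donor plus acceptor beads, 10 µg/mL apiece, read by AlphaScreen after 30 min at room temperature.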
* marks the source's active call; other numbers are inactive results. In the library only some 12% were active in any assay of this set; here they are far more common. Unless noted, the call rests on the fitted dose curve; in most records, active means well fitted curve in the direction sought with a large enough effect; inconclusive means small, poorly fitted or top-dose-only effect, or another doubt; inactive means no such curve, though single readings can be large; an effect the other way counts as inactive or inconclusive. Potency means the concentration at half of the fitted maximal effect.

`CCCN(CCC)S(=O)(=O)c1ccc(C(=O)Nc2ccc(S(=O)(=O)Nc3nnc(CC)s3)cc2)cc1` gave NS1 function inh inconclusive, HCV inhibitor 10.0%, SARS PLpro yeast 1.7%, Pf growth 48h 11.7µM*, Pf growth 96h inconclusive and AMA1 RON2 block 0.0%.
Cc1cc(C(C)(C)C)cc(CNC2CCCCC2)c1O was read as NS1 function inh -5.6%.
Screening C=CCCC(=O)Nc1nc(C)c(-c2csc(Nc3cccc(OC)c3)n2)s1 returned NS1 function inh 10.1%, HCV inhibitor 6.31µM*, SARS PLpro yeast -1.1%, Pf growth 48h 2.62µM*, Pf growth 96h 11.7µM* and AMA1 RON2 block 24.7%.
`CO/N=C/C(C#N)=C/c1ccc(OC)c(OC)c1` gave HCV inhibitor inconclusive, SARS PLpro yeast 0.4%, Pf growth 48h -16.9%, Pf growth 96h 12.6% and AMA1 RON2 block 10.1%.
`COCC1CCCCN1C(=O)C1CCN(c2nc(-c3ccccc3)nc3c2CCC3)CC1` (centres undefined) gave NS1 function inh -16.2%, HCV inhibitor inconclusive, SARS PLpro yeast -3.1%, Pf growth 48h 9.28µM*, Pf growth 96h -24.0% and AMA1 RON2 block -13.2%.
For CC(=O)OCC1=C(C(=O)O)N2C(=O)[C@@H](NC(=O)CSc3ccncc3)[C@@H]2SC1 the results were Pf growth 48h -3.2% and Pf growth 96h inconclusive.
For CCOC(=O)C1=C(C)N=c2s/c(=C\c3ccc(OCC(=O)O)cc3)c(=O)n2C1c1ccc(Cl)cc1 (centres undefined) the results were NS1 function inh 6.9%, HCV inhibitor inconclusive, SARS PLpro yeast 2.2%, Pf growth 48h 9.28µM*, Pf growth 96h 1.47µM* and AMA1 RON2 block 22.8%.
O=C(NCCc1ccccc1F)C1CCCN(c2nc3ccccc3s2)C1 (centres undefined) was read as NS1 function inh -31.7%, HCV inhibitor -24.2%, SARS PLpro yeast -7.8%, Pf growth 48h -9.3%, Pf growth 96h -21.2% and AMA1 RON2 block 3.2%.
`COC(=O)C[C@H]1c2cc(F)ccc2S(=O)(=O)N1Cc1ccccc1` gave HCV inhibitor 5.8% and AMA1 RON2 block 18.5%.
`Cc1ccc(NC(=O)CC2OC(=O)c3ccccc32)cc1S(=O)(=O)N1CCCCCC1` (centres undefined) gave HCV inhibitor inconclusive, SARS PLpro yeast -2.1%, Pf growth 48h 8.28µM*, Pf growth 96h inconclusive and AMA1 RON2 block -3.3%.
CCc1ccc(C2C(C#N)=C(N)SC(N)=C2C#N)cc1 was read as NS1 function inh 14.3%, HCV inhibitor 20.1%, SARS PLpro yeast -8.1%, Pf growth 48h 5.86µM*, Pf growth 96h -9.0% and AMA1 RON2 block 9.9%.
For COc1ccc(NC(=O)CN(C)C(=O)Cn2cnc3c2c(=O)n(C)c(=O)n3C)cc1 the results were HCV inhibitor inconclusive, SARS PLpro yeast 0.6%, Pf growth 48h -15.9%, Pf growth 96h 18.5% and AMA1 RON2 block 2.1%.
CCn1c(CN2CCN(c3ccc(Cl)cc3)CC2)nc2ccccc21 was read as NS1 function inh -40.6%, HCV inhibitor inconclusive, SARS PLpro yeast 25.9%, Pf growth 48h 11.7µM*, Pf growth 96h inconclusive and AMA1 RON2 block 6.9%.
`Cc1ccccc1/C=c1\s/c(=C\C(=O)C(C)(C)C)[nH]c1=O` gave NS1 function inh 5.7%, HCV inhibitor 11.2µM*, SARS PLpro yeast 9.8%, Pf growth 96h inconclusive and AMA1 RON2 block -7.6%.
Cc1cc(N2CCN(C)CC2)nc2ccc(NC(=S)N3CCC4(CC3)OCCO4)cc12 was read as NS1 function inh -1.7%, HCV inhibitor 24.7%, SARS PLpro yeast 2.7%, Pf growth 48h 4.15µM*, Pf growth 96h 11.7µM* and AMA1 RON2 block -7.5%.
Screening Cc1ccccc1-n1c(Cn2c(=O)sc3ccccc32)nnc1SCC(N)=O returned NS1 function inh -6.3%, HCV inhibitor 2.6%, SARS PLpro yeast -5.8%, Pf growth 48h 11.6%, Pf growth 96h 25.8% and AMA1 RON2 block 0.0%.
O=S(=O)(/C=C/c1ccccc1)Oc1ccccc1 was read as NS1 function inh -6.7%, HCV inhibitor inconclusive, SARS PLpro yeast 3.9%, Pf growth 96h 3.29µM* and AMA1 RON2 block 31.9%.
`O=C(Nc1cccc(C(F)(F)F)c1)c1csc([C@H]2C[C@H](O)[C@@H](CO)O2)n1` gave AMA1 RON2 block 0.0%.
Screening O=[N+]([O-])c1ccc(/C=N/N=C/c2ccc([N+](=O)[O-])o2)o1 returned HCV inhibitor 4.47µM*, SARS PLpro yeast -20.3%, Pf growth 48h 4.15µM*, Pf growth 96h -4.7% and AMA1 RON2 block -19.3%.
`Cn1c(=O)n(Cc2ccccc2)c(=O)c2c1nc1n2CCCN1CCc1ccccc1` gave NS1 function inh 24.9%, HCV inhibitor inconclusive, SARS PLpro yeast -13.6%, Pf growth 96h 3.29µM* and AMA1 RON2 block -26.7%.
CCOc1ccccc1C(=O)N1CCN=C1SC was read as NS1 function inh -8.5%, HCV inhibitor 4.8%, SARS PLpro yeast 10.5%, Pf growth 96h 14.7µM* and AMA1 RON2 block 0.0%.
CN(C)S(=O)(=O)c1cccc(NC(=S)NC23CC4CC(CC(C4)C2)C3)c1 was read as NS1 function inh 3.7%, HCV inhibitor 13.1%, SARS PLpro yeast -2.0%, Pf growth 48h inconclusive, Pf growth 96h inconclusive and AMA1 RON2 block 27.9%.
For O=C(COc1ccc(F)cc1Cl)Nc1nc(-c2ccccn2)cs1 the results were HCV inhibitor inconclusive, SARS PLpro yeast 3.1%, Pf growth 48h inconclusive and Pf growth 96h 13.1µM*.
`O=C(O)c1cc(=O)[nH]c2ccccc12` gave HCV inhibitor 11.0% and AMA1 RON2 block -4.8%.
`COc1cccc(NC(=O)CN2C(=O)c3cccnc3Oc3ccc(Cl)cc32)c1` gave NS1 function inh 13.7%, HCV inhibitor inconclusive, SARS PLpro yeast 4.4%, Pf growth 48h 13.1µM*, Pf growth 96h 1.5% and AMA1 RON2 block 8.9%.
COc1ccc(C(c2nnnn2C2CCCCC2)N2CCN(c3ccc(OC)cc3)CC2)cc1 (centres undefined) was read as NS1 function inh -7.8%, HCV inhibitor inconclusive, SARS PLpro yeast -7.5%, Pf growth 48h 11.7µM* and AMA1 RON2 block inconclusive.
